# Assay results: ChEMBL document CHEMBL3988442, “University of Dundee, Small-Polar-MMV Screening Library” (2021)
# About 13,000 (27%) of roughly 48,000 compounds showed an effect of 50% or more. Some of the results follow.
# Test system: Wolbachia pipientis
# Assay: Anti-Wolbachia Cell-Based Screen
# Type: functional
# Set-up: scale not given: in the data most compounds retested in dose-response had high values
# Settings: 5 µM
row,Compound,Percent Effect [%]
1,CCc1ccc(CN2C[C@H](OCC(=O)N(C)C)[C@H]3COC[C@H]32)o1.O=C(O)C(F)(F)F,117.7
2,Cc1noc([C@H]2CC[C@@H]3[C@@H](CCN3c3ncccn3)O2)n1,101.9
3,Cc1nnc(NC(=O)N2CCC(N3CCCCC3)CC2)s1,6.357
4,CC(=O)Nc1ncc(S(=O)(=O)Nc2ccc(F)cc2F)s1,11.75
5,Cc1nc(C2CCCN(C(=O)c3ccnc(N(C)C)c3)C2)no1 (centres undefined),127.7
6,CNC(=O)C1CN(C(=O)c2cccs2)CCN(S(C)(=O)=O)C1 (centres undefined),103.3
7,COc1cccc2ccc(N3CCC(O)(c4ccc(C)cn4)CC3)nc12,110
8,CC(=O)N1CCCc2cc(NC(=O)NCCc3cnn(C)c3)ccc21,-10.98
9,CCCc1cc(C(=O)NC2CCCCNC2=O)[nH]n1 (centres undefined),-7.069
10,O=C(NCc1nc(C2CC2)no1)N1CCOC(c2cccc(F)c2)C1 (centres undefined),-4.4
11,Cc1ccsc1CN(c1nc(CCN)nc2ccccc12)C1CC1,-10.53
12,CCOc1nc2cnccc2n(CC(=O)NCc2ccc(C)cc2)c1=O,143.1
13,COC(=O)C(C)(C)C(C)(C)NC(=O)Nc1nnc(-c2ccccn2)s1,-11.99
14,c1ncn(CC2CN(CC3CCCC3)CCO2)n1 (centres undefined),-0.8263
15,CCOCC(=O)N(Cc1ccco1)c1ccc(OC)c(F)c1,-17.42
16,CSc1nnc(C2CCN(C(=O)N3CCOCC3)CC2)n1C(C)C,91.83
17,CC1(C)CN(CC(F)(F)F)CCN1CC(=O)NC1CCCC1,1.341
18,O=C(C[S+]([O-])c1ccc(F)c(F)c1)NCc1cc(F)cc(F)c1 (centres undefined),-8.156
19,Cc1ccc(C(=O)N2CCOc3nc(C)ccc32)c(F)c1,-2.508
20,CC(=O)N1CC[C@@H]2CN(Cc3ccncc3)S(=O)(=O)[C@@H]2CC1.O=C(O)C(F)(F)F,-10.18
21,Cc1cnn(CCNCC(O)COc2ccc(Cl)cc2)c1 (centres undefined),-10.6
22,CC(C)N(C)C(=O)C1=NOC2(CCN(C(=O)c3cccn3C)C2)C1 (centres undefined),84.53
23,Cc1ccc(NC(=O)c2nc(N3CCCCC3)ncc2Cl)cc1I,14.77
24,O=C(NC1CCCN(c2ccccc2Cl)C1)c1ccc(=O)[nH]n1 (centres undefined),90.33
25,CCN(Cc1ccc(C#N)cc1F)C(=O)C(C)(C)C,4.691

row,Compound,Percent Effect [%]
1,CSc1ccc(-c2nc(CN3CCC(C(N)=O)CC3)c(C)o2)cc1,12.72
2,COc1cc(C)ccc1OCc1nc(C(=O)N2CCCC2)co1,0.1288
3,O=C(O)C(F)(F)F.O=C1CC(c2ccccc2)C2(CCN(CC3CC3)CC2)N1 (centres undefined),-11.51
4,Cc1cc(O)nc(C2CCN(C(=O)CO)CC2)n1,98.46
5,Cc1cc(C(=O)NCC(c2ccccc2Cl)N2CCOCC2)on1 (centres undefined),-6.198
6,N#Cc1ccc(CNC2CCN(CCc3ccncc3)CC2)cc1,-19.98
7,CCc1c(C)nn(CCNC(=O)c2cc(C3CC3)n[nH]2)c1C,1.187
8,Cn1ccnc1C(=O)N[C@@H]1CN(CC2CCOCC2)[C@@H]2CCCO[C@@H]21.O=C(O)C(F)(F)F,97.93
9,CC(=O)NCC(=O)N1CCn2cc(CN3CCN(C)CC3)nc2C1.O=C(O)C(F)(F)F.O=C(O)C(F)(F)F,-9.16
10,CCCc1nc(CNC(=O)Cc2csc(C)n2)cs1,-2.31
11,COCCN(C)C[C@@H]1CN(C(=O)c2ccc(C)cc2)C[C@@H]1CO,166.3
12,CN(C)c1nccc(N(C)C2CCOCC2)n1,2.354
13,CCC(=O)NCc1cc(Br)c(OC)c(OC)c1,-2.986
14,CN(C)S(=O)(=O)c1ccc(CNC(=O)C2CC2)cc1,8.545
15,CCc1nccn1CCCNc1nccc(-c2c(C)nn(C)c2C)n1,0.4363
16,Cc1cc2nc(C(C)C)cc(NCCc3cccn3C)n2n1,113.2
17,COc1ccc(C(C(=O)O)N2CCN(C3CCCC3)CC2)cc1C (centres undefined),19.06
18,CCn1ncc2c1C(COC)CN(Cc1cnn(C)c1)C2 (centres undefined),98.55
19,CN(C)CCO[C@H]1C[C@@H](O)C12CCN(c1nccc3ccccc13)CC2,-5.816
20,CC(C)c1cc(N2CCC(N)CC2)n2nccc2n1,-3.508
21,CC(=O)N1CCC2(CC1)C(=O)N(c1ccc(C)nc1)CCN2CC(C)C,-6.199
22,Cc1cc(CNCC2(O)CCCN(CCCc3ccccc3)C2=O)n[nH]1 (centres undefined),11
23,CCc1nnsc1C(=O)N1CCCN(Cc2ccc(F)cc2)CC1,12.06
24,FC(F)(F)Cn1ccnc1CNCCn1cccn1,-10.84
